The values below come from PubChem BioAssay.

Activity calls are given as the source filed them. Unless noted, how the calls were made is not given here.

A short description of assay [1]: liver-stage malaria parasite load reduction – cell-based, known kinase inhibitor set, luminescence, hepatoma host viability (AID 624392).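 Further: infected cells incubated roughly two days before readout.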 The following applies: Plasmodium liver stage in hepatoma cells, luciferase luminescence, concentration not given here; liver cell % of control: measured here: host liver cell viability; parasite % of control: stronger effect = lower value.

The nature of assay [2]: altered dexamethasone sensitivity, NF-kB reporter, cell-based, luciferase, IL-1B stimulus (AID 624486).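 On percent of negative control (+Dex): 100% = mean signal of vehicle control wells on the plate.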 To be noted: IL-1B + dexamethasone, luminescence; percent of negative control (+Dex): actives lie on both sides, concentration not given here; z-score: measured here: IL-1B alone, no Dex.
The nature of assay [3]: C. elegans survival during P. aeruginosa infection – whole organism (AID 651566).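 Further: tested at 14 µM; sign flipped so higher z means a lower ratio.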 The following applies: C. elegans killed by P. aeruginosa, survival ratio.
Assay [4] in a line: pro-inflammatory signaling induction in mouse macrophages – cell-based, murine, luminescence (AID 652131). To be noted: murine macrophage pro-inflammatory reporter, stronger effect = higher value.
Assay [5] has as its target Cellular tumor antigen p53 (Homo sapiens) (UniProt P04637). In words: GFP-p53 level modulators in HPV16+ cells – imaging, known kinase inhibitor set, EGFP/DsRed ratio (AID 1053116).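 Further: cells exposed to compounds for 24 h at 37 °C before reading.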 To be noted: GFP-p53 stability, stronger effect = higher value; EGFP object count: measured here: GFP-p53 positive objects count.
Assay [6] is described as follows: inducers of IRF3 signaling, differentiated THP-1 – cell-based, PMA-stimulated THP-1, luminescence (AID 1053176). The following applies: PMA-differentiated THP-1, IRF3 reporter luminescence; stronger effect = higher value.
A short description of assay [7]: MELAS cybrid and Rieske KO viability enhancers – cell-based, MELAS cybrids, Rieske KO mouse fibroblasts, CellTiter-Glo, primary screen (AID 1508586;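 active means mean z-score across replicates of 1.96 or higher in either the MELAS or the Rieske mutant cell line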;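 further: z relative to plate mean and SD of compound and empty wells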). To be noted: low glucose. Background: In ATP-based viability assays light output follows the ATP content of the culture.
[8] abbreviates: MELAS cybrid survival, CellTiter-Glo 48 h, stronger effect = higher value.
Where [9] appears, read: Rieske KO mouse fibroblast survival, CellTiter-Glo 72 h.

Sequence of Cellular tumor antigen p53 (Homo sapiens) (P04637 whole entry, looked up): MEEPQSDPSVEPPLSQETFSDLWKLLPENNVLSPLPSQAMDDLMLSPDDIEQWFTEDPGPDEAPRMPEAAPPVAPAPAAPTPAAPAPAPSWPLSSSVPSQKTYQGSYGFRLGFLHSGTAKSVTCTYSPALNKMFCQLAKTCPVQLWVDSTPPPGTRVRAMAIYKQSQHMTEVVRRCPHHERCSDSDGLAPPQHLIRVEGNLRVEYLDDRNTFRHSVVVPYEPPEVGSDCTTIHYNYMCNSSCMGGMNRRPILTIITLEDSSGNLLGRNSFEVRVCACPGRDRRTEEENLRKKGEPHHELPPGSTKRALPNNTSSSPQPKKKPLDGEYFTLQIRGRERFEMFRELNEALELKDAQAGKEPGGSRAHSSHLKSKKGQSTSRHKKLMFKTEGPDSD

Compound `CNC(=O)c1ncccc1Nc1nc(Nc2cc3c(cc2OC)CCCN3C(=O)CN(C)C)nc2[nH]ccc12` showed a liver cell % of control in assay [1] of 91.6%. In addition, in assay [1], the parasite % of control was 670% (inactive). Further, the percent of negative control (+Dex) in assay [2] is 99.5% (inactive). Besides, the z-score in assay [2] is 0.22; in assay [3] it was 0.02 (inactive); in assay [4] it was 0.337 (inactive); in assay [7] (setting [8]), 6.01 (active); in assay [7] (setting [9]), 11.9. For the same compound, in assay [5], the EGFP object count turned out to be 3. In assay [5], the EGFP/DsRed ratio was 0.0957 (inactive). Besides, the fraction signal in assay [6] was -0.01 (inactive).

The compound `Nc1nccc(-c2c(-c3ccc(F)cc3)ncn2CCCN2CCOCC2)n1` returned a liver cell % of control in assay [1] of 120%. Besides, the parasite % of control in assay [1] is 130% (inactive). In addition, the percent of negative control (+Dex) in assay [2] was 116% (inactive). Besides, the z-score in assay [2] is 2.06; in assay [3], -0.635 (inactive); in assay [4] it was 1.67 (inactive); in assay [7] (setting [8]), -0.929 (inactive); in assay [7] (setting [9]), -0.324. The EGFP object count in assay [5] amounted to 3.5. Moreover, the EGFP/DsRed ratio in assay [5] is 0.019 (inactive). Also, the fraction signal in assay [6] is -0.0025 (inactive).

Turning to `COc1cccc(-n2nc(C)c3c(N/N=C(\C)c4ccncc4)ncnc32)c1`, the liver cell % of control in assay [1] was found to be 114%. Further, the parasite % of control in assay [1] was 124% (inactive). Also, the percent of negative control (+Dex) in assay [2] is 100% (inactive). Further, the z-score is 0.765 in assay [2]; 0.74 (inactive) in assay [3]; -0.201 (inactive) in assay [4]; -0.775 (inactive) in assay [7] (setting [8]); -0.494 in assay [7] (setting [9]). Further, the EGFP object count in assay [5] is 2. The EGFP/DsRed ratio in assay [5] was 0.0826 (inactive). The fraction signal in assay [6] was -0.0005 (inactive).

`O=C1Nc2ccc(C(=O)c3ccco3)cc2/C1=C/c1cc(Cl)c(O)c(Cl)c1` showed a liver cell % of control in assay [1] of 143%. Also, the parasite % of control in assay [1] is 74.2% (inactive). For the same compound, the percent of negative control (+Dex) in assay [2] is 91% (inactive). Moreover, the z-score was 0.035 in assay [2]; 0.21 (inactive) in assay [3]; -0.774 (inactive) in assay [4]; -1.39 (inactive) in assay [7] (setting [8]); -0.429 in assay [7] (setting [9]). In addition, in assay [5], the EGFP object count is 4.5. Further, the EGFP/DsRed ratio in assay [5] is 0.0627 (inactive). The fraction signal in assay [6] is -0.005 (inactive).

The compound `CCCN1CCC(c2ccc(Nc3nc(Nc4cc(F)ccc4C(N)=O)c4cc[nH]c4n3)c(OC)c2)CC1` came in with a liver cell % of control in assay [1] of 73%. Besides, the parasite % of control in assay [1] was 355% (inactive). For the same compound, in assay [2], the percent of negative control (+Dex) is 72% (inactive). Also, the z-score in assay [2] was -1.46; in assay [3], 0.62 (inactive); in assay [4] it was -0.577 (inactive); in assay [7] (setting [8]), -0.472; in assay [7] (setting [9]), 7.31. Moreover, the EGFP object count in assay [5] was 22.5. Further, the EGFP/DsRed ratio in assay [5] is 0.237 (inactive). In addition, in assay [6], the fraction signal was -0.0085 (inactive).

In assay [1], `O=C(O[C@H]1CN[C@H](C#Cc2cc3ncnc(Nc4ccc5c(cnn5Cc5ccccc5)c4)c3s2)C1)N1CCOCC1` displayed a liver cell % of control of 118%. The parasite % of control in assay [1] is 137% (inactive). In addition, the percent of negative control (+Dex) in assay [2] is 58% (inactive). In addition, the z-score in assay [2] is -2.13; in assay [3] it was 1.08 (inactive); in assay [4], -0.862 (inactive); in assay [7] (setting [8]), 0.875 (inactive); in assay [7] (setting [9]), -0.356. Further, the EGFP object count in assay [5] worked out at 3. Besides, the EGFP/DsRed ratio in assay [5] is 0.0849 (inactive). The fraction signal in assay [6] is -0.0115 (inactive).

Regarding `CCn1c(-c2nonc2N)nc2ccccc21`, the liver cell % of control in assay [1] was determined as 97.5%. The parasite % of control in assay [1] was 113% (inactive). For the same compound, the percent of negative control (+Dex) in assay [2] is 80% (inactive). Moreover, the z-score in assay [2] is -0.405; in assay [3], 0.585 (inactive); in assay [4], 0.013 (inactive); in assay [7] (setting [8]), -0.294 (inactive); in assay [7] (setting [9]), -0.443. The EGFP object count in assay [5] turned out to be 3. Besides, the EGFP/DsRed ratio in assay [5] was 0.0652 (inactive). Also, in assay [6], the fraction signal is -0.0025 (inactive).

Regarding `Cc1cc(O)cc(C)c1/C=C/c1cncc(C(=O)N(C)C)c1`, the liver cell % of control in assay [1] was 97.7%. Also, in assay [1], the parasite % of control is 96.9% (inactive). Besides, the percent of negative control (+Dex) in assay [2] was 106% (inactive). The z-score is 0.005 in assay [2]; 0.18 (inactive) in assay [3]; 0.003 (inactive) in assay [4]; -0.281 (inactive) in assay [7] (setting [8]); -0.0339 in assay [7] (setting [9]). In addition, the EGFP object count in assay [5] turned out to be 4.5. Further, the EGFP/DsRed ratio in assay [5] is 0.177 (inactive). Moreover, the fraction signal in assay [6] is 0.0095 (inactive).

On to `CN1CCC(n2cnc(-c3ccc(F)cc3)c2-c2ccnc(NCCO)n2)CC1`, for which, in assay [1], the liver cell % of control came out at 86.8%. Besides, the parasite % of control in assay [1] was 138% (inactive). In addition, the percent of negative control (+Dex) in assay [2] was 102% (inactive). Besides, the z-score in assay [2] was 1.04; in assay [3] it was 0.4 (inactive); in assay [4], 0.387 (inactive); in assay [7] (setting [8]) it was -0.289 (inactive); in assay [7] (setting [9]), -0.297. The EGFP object count in assay [5] stood at 3.5. For the same compound, the EGFP/DsRed ratio in assay [5] was 0.139 (inactive). Besides, the fraction signal in assay [6] is -0.0015 (inactive).

`CCCNc1cccc(-n2ncc3c(N/N=C/c4ccncc4)ncnc32)c1` registered a liver cell % of control in assay [1] of 95.8%. The parasite % of control in assay [1] was 39.7% (inactive). In assay [2], the percent of negative control (+Dex) was 90% (inactive). The z-score is -0.38 in assay [2]; 0.37 (inactive) in assay [3]; -1.11 (inactive) in assay [4]; 1.12 (inactive) in assay [7] (setting [8]); -0.108 in assay [7] (setting [9]). In addition, the EGFP object count in assay [5] was determined as 8.5. Moreover, the EGFP/DsRed ratio in assay [5] was 0.328 (inactive). Moreover, the fraction signal in assay [6] was -0.005 (inactive).

Consider `Nc1nonc1-c1nc2cnccc2n1C1CCCCC1`, for which the liver cell % of control in assay [1] turned out to be 69%. In addition, the parasite % of control in assay [1] is 61.4% (inactive). The percent of negative control (+Dex) in assay [2] is 29.5% (active). Moreover, the z-score in assay [2] was -7.08; in assay [3] it was -0.155 (inactive); in assay [4], -0.857 (inactive); in assay [7] (setting [8]), -0.132 (inactive); in assay [7] (setting [9]), -0.207. The EGFP object count in assay [5] turned out to be 3.5. For the same compound, in assay [5], the EGFP/DsRed ratio is 0.0658 (inactive). Moreover, the fraction signal in assay [6] was -0.002 (inactive).

In the case of `COC(=O)Nc1nc2ccc(Oc3ccc(NC(=O)Nc4cccc(Br)c4)cc3)cc2[nH]1`, the liver cell % of control in assay [1] was 77.3%. Also, the parasite % of control in assay [1] was 247% (inactive). Also, the percent of negative control (+Dex) in assay [2] was 104% (inactive). In addition, the z-score in assay [2] was 0.65; in assay [3] it was -0.435 (inactive); in assay [4], 0.412 (inactive); in assay [7] (setting [8]) it was 0.278 (inactive); in assay [7] (setting [9]), -0.0385. In addition, the EGFP object count in assay [5] stood at 6.5. Moreover, in assay [5], the EGFP/DsRed ratio is 0.0884 (inactive). The fraction signal in assay [6] was -0.001 (inactive).

As to `Fc1cccc(COc2ccc(Nc3ncnc4cc(-c5ccc[nH]5)sc34)cc2Cl)c1`, the liver cell % of control in assay [1] is 45.8%. Moreover, in assay [1], the parasite % of control is 16.2% (inactive). In addition, the percent of negative control (+Dex) in assay [2] is 66.5% (inactive). Also, the z-score in assay [2] is -1.57; in assay [3] it was 0.215 (inactive); in assay [4], -0.371 (inactive); in assay [7] (setting [8]), -0.761 (inactive); in assay [7] (setting [9]), -0.0837. In addition, in assay [5], the EGFP object count came out at 3. For the same compound, in assay [5], the EGFP/DsRed ratio is 0.034 (inactive). For the same compound, the fraction signal in assay [6] is -0.0045 (inactive).

As for `NC(=O)c1cc(-c2ccncc2)cc(-c2ccccc2)c1N`, in assay [1], the liver cell % of control came out at 95.8%. Moreover, the parasite % of control in assay [1] is 55.5% (inactive). Besides, the percent of negative control (+Dex) in assay [2] is 52% (inactive). Also, the z-score is -4.61 in assay [2]; -0.845 (inactive) in assay [3]; -1.14 (inactive) in assay [4]; -0.817 (inactive) in assay [7] (setting [8]); -0.475 in assay [7] (setting [9]). Further, the EGFP object count in assay [5] was 2.5. Besides, the EGFP/DsRed ratio in assay [5] was 0.104 (inactive). For the same compound, the fraction signal in assay [6] is 0.0085 (inactive).
